This is an account of results in article PMC7862700, “An all-to-all approach to the identification of sequence-specific readers for epigenetic DNA modifications on cytosine”.

Common to all, as to assay: DAPPL (digital affinity profiling via proximity ligation, sequencing); 10 mM Tris-HCl pH 7.5, 50 mM NaCl, 1 mM DTT, 4% glycerol, room temperature, 30 min; GST-TFs on glutathione beads, 16-mer random dsDNA library, 0.1% formaldehyde crosslink after washing; high values mean tight binding
The target in one assay is T1, FLI1 (Homo sapiens, UniProt Q01543 1-452).
T1 sequence: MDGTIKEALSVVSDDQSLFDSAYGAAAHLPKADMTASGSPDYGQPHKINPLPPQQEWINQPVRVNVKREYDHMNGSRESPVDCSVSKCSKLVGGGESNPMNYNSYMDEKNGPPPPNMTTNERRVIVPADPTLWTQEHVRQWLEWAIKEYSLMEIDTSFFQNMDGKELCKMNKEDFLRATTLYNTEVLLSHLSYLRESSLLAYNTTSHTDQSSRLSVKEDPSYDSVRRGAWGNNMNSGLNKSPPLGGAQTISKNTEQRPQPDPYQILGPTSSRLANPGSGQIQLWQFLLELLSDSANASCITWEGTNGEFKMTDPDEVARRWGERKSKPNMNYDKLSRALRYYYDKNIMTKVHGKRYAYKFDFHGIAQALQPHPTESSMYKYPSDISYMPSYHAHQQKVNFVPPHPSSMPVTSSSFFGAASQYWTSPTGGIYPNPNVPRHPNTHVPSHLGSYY
Particulars: protein: recombinant; tags: N-terminal GST; dsDNA, one strand shown. The essentials: (§1)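 Beads coated with glutathione captured GST-fused human transcription factors that had been expressed in yeast, and the factors were then given DNA barcodes and pooled with a tag-only sample. The pools were incubated with 200 nmole of a random double-stranded 16-mer DNA library in Tris/NaCl/DTT/glycerol buffer for 30 min at room temperature, washed, crosslinked with 0.1% formaldehyde and proximity-ligated with BsaI/T4 ligase at 37 °C for 1 h. PCR amplification and Illumina NextSeq500 sequencing came last. Binding signal is each hexamer's read frequency for a factor divided by its frequency for the tag-only sample.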

A further assay has as its target T2, ELK1 (Homo sapiens, UniProt P19419 1-428).
T2 sequence: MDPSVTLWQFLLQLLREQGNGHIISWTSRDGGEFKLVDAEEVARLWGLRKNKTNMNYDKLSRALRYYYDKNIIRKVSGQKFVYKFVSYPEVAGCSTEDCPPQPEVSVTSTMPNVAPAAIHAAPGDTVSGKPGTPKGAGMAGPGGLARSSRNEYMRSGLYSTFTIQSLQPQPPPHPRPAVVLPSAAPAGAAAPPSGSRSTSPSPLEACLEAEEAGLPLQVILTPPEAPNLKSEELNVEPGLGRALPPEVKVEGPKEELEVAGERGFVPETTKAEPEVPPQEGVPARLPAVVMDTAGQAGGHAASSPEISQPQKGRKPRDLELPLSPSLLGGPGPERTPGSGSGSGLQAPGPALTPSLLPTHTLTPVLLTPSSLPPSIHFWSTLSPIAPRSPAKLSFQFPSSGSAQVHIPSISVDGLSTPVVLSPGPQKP
Particulars: protein: recombinant; tags: N-terminal GST; dsDNA, one strand shown. Put shortly: as §1

In a further assay the target is T3, GABPA (Homo sapiens, UniProt Q06546 1-454).
T3 sequence: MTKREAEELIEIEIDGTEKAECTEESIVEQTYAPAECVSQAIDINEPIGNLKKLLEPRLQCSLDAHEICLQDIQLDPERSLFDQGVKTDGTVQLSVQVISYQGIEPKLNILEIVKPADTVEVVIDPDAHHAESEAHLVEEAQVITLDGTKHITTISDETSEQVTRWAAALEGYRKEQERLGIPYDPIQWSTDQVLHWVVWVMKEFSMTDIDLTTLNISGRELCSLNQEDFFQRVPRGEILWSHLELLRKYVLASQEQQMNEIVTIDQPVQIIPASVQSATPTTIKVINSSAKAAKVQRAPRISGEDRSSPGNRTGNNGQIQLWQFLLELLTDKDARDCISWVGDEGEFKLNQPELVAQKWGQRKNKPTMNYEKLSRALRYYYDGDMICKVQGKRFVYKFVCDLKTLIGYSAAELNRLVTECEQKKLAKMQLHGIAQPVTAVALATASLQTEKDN
To be noted: protein: recombinant; tags: N-terminal GST; dsDNA, one strand shown. Put shortly:
as §1

The next assay has as its target T4, ERG (Homo sapiens, UniProt P11308 1-479).
T4 sequence: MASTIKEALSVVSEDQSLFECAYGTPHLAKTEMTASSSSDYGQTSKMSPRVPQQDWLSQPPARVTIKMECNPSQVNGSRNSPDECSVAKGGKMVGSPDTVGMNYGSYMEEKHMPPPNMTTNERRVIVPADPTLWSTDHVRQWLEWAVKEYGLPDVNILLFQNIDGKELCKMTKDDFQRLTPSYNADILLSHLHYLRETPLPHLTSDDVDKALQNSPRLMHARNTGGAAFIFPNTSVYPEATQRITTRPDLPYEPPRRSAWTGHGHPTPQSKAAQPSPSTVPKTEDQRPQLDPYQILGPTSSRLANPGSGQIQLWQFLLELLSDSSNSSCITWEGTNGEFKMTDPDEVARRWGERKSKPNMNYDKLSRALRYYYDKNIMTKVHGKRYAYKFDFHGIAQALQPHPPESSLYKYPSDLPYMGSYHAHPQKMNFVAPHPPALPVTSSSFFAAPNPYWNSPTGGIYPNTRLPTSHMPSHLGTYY
Particulars: protein: recombinant; tags: N-terminal GST; dsDNA, one strand shown. Put shortly: as §1

The target of the next assay is ELF1 (Homo sapiens, UniProt P32519 1-619). To be noted: protein: recombinant; tags: N-terminal GST; dsDNA, one strand shown. Put shortly:
as §1

A further assay deals with T5, EHF (Homo sapiens, UniProt Q9NZC4 1-300).
T5 sequence: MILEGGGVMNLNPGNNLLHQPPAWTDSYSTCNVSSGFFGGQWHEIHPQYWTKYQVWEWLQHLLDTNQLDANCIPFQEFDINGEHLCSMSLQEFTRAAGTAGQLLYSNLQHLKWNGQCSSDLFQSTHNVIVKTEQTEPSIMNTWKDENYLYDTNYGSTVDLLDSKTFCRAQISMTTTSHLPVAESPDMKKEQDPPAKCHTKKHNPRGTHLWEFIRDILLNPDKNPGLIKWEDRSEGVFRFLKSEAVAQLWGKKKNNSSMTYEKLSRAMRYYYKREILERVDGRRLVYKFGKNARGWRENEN
Particulars: protein: recombinant; tags: N-terminal GST; dsDNA, one strand shown. The essentials:
as §1

For the next assay, the target named is SPI1 (Homo sapiens, UniProt P17947 1-270). Particulars: protein: recombinant; tags: N-terminal GST; dsDNA, one strand shown. Put shortly:
as §1

The target in a further assay is SPIB (Homo sapiens, UniProt Q01892 1-262). Particulars: protein: recombinant; tags: N-terminal GST; dsDNA, one strand shown. Put shortly: as §1
A further assay addresses T6, ELK3 (Homo sapiens, UniProt P41970 1-407).
T6 sequence: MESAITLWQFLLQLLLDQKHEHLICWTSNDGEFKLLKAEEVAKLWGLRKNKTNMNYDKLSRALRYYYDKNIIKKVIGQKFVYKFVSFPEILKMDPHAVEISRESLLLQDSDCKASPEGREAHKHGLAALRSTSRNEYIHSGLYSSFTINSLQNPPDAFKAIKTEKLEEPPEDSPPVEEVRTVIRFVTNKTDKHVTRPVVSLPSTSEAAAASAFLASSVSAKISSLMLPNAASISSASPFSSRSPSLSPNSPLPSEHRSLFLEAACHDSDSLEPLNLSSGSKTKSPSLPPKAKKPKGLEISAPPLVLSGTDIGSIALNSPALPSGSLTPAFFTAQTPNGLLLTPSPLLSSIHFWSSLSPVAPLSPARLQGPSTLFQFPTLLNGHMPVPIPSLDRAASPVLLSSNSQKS
Particulars: protein: recombinant; tags: N-terminal GST; dsDNA, one strand shown. Put shortly: as §1

The target in the next assay is T7, FEV (Homo sapiens, UniProt Q99581 1-238).
T7 sequence: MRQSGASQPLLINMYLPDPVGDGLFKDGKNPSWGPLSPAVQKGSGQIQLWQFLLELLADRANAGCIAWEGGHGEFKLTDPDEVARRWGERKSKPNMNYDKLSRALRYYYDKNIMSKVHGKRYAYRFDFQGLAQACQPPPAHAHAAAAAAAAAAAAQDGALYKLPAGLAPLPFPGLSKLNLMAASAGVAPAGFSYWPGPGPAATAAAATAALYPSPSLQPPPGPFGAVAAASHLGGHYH
Particulars: protein: recombinant; tags: N-terminal GST; dsDNA, one strand shown. Put shortly:
as §1

For a further assay, the target named is ETV5 (Homo sapiens, UniProt P41161 1-510). Particulars: protein: recombinant; tags: N-terminal GST; dsDNA, one strand shown. Put shortly:
as §1

A further assay deals with HSF1 (Homo sapiens, UniProt Q00613 1-529). Particulars: protein: recombinant; tags: N-terminal GST; chain copies: 3; dsDNA, one strand shown. The essentials:
as §1

In the next assay the target is T8, SPIC (Homo sapiens, UniProt Q8N5J4 1-248).
T8 sequence: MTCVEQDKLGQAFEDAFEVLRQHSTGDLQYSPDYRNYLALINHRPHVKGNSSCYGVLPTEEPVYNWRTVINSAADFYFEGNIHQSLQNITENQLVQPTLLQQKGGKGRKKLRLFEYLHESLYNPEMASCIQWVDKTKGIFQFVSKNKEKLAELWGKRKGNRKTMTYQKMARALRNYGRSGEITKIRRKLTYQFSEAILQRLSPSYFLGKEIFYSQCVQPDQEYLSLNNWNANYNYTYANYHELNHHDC
To be noted: protein: recombinant; tags: N-terminal GST; dsDNA, one strand shown. Put shortly: as §1

The next assay deals with ELF4 (Homo sapiens, UniProt Q99607 1-663). To be noted: protein: recombinant; tags: N-terminal GST; dsDNA, one strand shown. The essentials: as §1
A further assay concerns the target T9, ETV2 (Homo sapiens, UniProt O00321 1-342).
T9 sequence: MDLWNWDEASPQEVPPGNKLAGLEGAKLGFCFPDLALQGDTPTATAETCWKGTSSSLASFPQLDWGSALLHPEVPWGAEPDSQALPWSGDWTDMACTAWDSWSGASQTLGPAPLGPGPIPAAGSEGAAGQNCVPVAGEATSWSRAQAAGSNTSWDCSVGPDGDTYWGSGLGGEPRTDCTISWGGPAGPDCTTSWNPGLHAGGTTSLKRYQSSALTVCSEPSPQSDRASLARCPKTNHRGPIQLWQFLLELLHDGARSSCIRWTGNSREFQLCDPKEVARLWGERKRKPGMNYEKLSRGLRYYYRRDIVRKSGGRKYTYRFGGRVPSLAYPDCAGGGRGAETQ
Particulars: protein: recombinant; tags: N-terminal GST; dsDNA, one strand shown. Put shortly: as §1

A further assay has as its target T10, ELF3 (Homo sapiens, UniProt P78545 1-371).
T10 sequence: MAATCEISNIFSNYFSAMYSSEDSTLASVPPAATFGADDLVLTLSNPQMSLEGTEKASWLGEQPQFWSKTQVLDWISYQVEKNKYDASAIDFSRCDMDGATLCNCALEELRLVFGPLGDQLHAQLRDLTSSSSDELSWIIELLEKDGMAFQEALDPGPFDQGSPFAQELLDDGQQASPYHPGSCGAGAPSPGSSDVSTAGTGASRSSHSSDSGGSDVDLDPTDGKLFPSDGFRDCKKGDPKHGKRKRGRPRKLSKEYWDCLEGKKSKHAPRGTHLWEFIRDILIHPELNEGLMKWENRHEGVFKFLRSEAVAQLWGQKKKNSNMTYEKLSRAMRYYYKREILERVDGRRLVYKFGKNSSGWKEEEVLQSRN
To be noted: protein: recombinant; tags: N-terminal GST; dsDNA, one strand shown. The essentials: as §1

Another assay addresses CRX (Homo sapiens, UniProt O43186 1-299). To be noted: protein: recombinant; tags: N-terminal GST; dsDNA, one strand shown. The essentials:
as §1

Another assay has as its target ETV1 (Homo sapiens, UniProt P50549 1-477). Particulars: protein: recombinant; tags: N-terminal GST; dsDNA, one strand shown. The essentials: as §1

ELF1, sequence (P32519 whole entry): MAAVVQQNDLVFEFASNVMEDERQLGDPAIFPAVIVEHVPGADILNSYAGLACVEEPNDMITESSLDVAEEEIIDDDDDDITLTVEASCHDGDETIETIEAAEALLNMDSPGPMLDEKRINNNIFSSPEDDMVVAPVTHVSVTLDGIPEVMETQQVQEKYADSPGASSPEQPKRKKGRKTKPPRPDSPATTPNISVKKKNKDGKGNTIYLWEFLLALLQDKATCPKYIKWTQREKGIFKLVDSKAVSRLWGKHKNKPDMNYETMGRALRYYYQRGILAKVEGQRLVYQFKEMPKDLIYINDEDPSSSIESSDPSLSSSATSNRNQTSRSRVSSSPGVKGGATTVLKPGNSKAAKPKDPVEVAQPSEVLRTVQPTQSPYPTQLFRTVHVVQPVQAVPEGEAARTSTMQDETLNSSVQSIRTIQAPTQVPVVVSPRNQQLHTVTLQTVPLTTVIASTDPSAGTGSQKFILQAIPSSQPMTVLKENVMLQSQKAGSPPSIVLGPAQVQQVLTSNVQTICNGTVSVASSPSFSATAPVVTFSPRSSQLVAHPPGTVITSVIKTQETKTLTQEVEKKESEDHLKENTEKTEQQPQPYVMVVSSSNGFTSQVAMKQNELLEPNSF
ETV1, sequence (P50549 whole entry): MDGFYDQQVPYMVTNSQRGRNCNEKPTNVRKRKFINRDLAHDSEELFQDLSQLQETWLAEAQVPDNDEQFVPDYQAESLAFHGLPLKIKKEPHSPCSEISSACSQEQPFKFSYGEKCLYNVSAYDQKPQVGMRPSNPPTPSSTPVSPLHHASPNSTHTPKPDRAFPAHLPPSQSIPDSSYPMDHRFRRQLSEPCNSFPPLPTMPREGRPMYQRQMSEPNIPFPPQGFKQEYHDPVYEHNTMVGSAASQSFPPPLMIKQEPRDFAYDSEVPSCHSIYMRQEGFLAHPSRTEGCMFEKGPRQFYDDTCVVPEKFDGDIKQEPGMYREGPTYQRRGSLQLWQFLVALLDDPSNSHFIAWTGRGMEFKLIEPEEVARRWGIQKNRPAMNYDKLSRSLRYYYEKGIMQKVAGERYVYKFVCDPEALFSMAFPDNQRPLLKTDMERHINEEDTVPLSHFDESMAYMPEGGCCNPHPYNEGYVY
CRX, sequence (O43186 whole entry): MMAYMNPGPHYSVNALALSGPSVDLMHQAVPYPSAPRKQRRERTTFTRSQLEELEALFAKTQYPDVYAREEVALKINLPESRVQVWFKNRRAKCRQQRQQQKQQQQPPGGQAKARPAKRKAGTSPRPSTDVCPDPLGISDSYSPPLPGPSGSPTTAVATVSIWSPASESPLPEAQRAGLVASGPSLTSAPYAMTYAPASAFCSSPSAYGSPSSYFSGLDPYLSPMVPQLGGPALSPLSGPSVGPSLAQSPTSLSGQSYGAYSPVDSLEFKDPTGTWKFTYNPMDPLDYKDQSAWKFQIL
HSF1, sequence (Q00613 whole entry): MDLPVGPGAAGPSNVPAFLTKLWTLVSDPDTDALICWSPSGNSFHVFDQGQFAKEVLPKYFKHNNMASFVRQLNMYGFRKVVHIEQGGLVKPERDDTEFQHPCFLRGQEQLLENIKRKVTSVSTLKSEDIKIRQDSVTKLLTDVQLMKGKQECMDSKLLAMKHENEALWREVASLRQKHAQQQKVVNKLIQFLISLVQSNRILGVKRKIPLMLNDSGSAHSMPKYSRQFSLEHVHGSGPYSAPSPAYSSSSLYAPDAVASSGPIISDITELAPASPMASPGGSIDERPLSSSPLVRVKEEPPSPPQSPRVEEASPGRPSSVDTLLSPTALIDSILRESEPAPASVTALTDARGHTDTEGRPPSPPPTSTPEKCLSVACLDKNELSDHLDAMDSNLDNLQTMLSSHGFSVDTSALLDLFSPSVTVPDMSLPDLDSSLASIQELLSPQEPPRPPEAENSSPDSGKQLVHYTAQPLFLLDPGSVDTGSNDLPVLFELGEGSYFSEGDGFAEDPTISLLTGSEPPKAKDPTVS
ELF4, sequence (Q99607 whole entry): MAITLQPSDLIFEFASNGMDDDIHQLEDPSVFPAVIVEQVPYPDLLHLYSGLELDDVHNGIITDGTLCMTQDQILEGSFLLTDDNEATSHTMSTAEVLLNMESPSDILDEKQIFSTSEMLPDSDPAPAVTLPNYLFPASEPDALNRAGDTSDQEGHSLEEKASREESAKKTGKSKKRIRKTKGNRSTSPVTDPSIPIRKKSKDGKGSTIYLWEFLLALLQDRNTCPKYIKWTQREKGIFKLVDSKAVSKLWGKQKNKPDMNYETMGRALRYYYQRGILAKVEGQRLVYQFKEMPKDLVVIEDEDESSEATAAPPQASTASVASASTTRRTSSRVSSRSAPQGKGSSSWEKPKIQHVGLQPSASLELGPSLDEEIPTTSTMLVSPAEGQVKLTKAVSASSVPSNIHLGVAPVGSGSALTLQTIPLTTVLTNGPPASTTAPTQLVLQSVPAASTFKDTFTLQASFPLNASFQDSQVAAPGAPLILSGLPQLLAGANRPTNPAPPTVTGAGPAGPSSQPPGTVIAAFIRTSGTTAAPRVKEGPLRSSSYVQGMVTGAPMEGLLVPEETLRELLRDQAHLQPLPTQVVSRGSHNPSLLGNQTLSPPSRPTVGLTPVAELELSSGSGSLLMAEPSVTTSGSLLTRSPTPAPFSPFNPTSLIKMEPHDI
ETV5, sequence (P41161 whole entry): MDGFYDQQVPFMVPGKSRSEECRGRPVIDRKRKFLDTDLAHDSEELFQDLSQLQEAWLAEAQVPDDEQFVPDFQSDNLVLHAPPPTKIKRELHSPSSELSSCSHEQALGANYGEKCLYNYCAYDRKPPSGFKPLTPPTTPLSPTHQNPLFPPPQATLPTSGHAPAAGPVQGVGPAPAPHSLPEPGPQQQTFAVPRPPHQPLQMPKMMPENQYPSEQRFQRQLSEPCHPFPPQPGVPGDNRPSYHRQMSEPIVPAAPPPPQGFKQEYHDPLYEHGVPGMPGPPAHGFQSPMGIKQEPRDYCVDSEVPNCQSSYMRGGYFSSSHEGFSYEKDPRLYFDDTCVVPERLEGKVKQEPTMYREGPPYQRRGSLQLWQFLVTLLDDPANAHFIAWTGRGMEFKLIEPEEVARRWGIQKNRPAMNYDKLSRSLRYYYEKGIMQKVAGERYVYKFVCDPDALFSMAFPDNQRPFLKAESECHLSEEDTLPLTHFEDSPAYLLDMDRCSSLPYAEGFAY
SPIB, sequence (Q01892 whole entry): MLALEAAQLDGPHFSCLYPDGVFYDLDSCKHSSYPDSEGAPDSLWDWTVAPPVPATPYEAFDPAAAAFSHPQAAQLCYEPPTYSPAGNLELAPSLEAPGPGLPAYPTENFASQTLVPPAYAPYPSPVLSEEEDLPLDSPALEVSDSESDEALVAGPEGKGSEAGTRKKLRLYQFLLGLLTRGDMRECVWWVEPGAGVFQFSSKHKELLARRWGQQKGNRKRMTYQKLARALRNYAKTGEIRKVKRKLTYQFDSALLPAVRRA

On to CAAATT, for which the binding signal was 1.15 fold enrichment (6-mer frequency, TF over GST control) in the assay with FLI1; 1.12 fold enrichment (6-mer frequency, TF over GST control) in the assay with ELK1; 1.2 fold enrichment (6-mer frequency, TF over GST control) in the assay with GABPA; 1.16 fold enrichment (6-mer frequency, TF over GST control) with ERG; 1.14 fold enrichment (6-mer frequency, TF over GST control) with ELF1; 1.11 fold enrichment (6-mer frequency, TF over GST control) with EHF. For the same sequence, the binding signal with SPI1 is 1.15 fold enrichment (6-mer frequency, TF over GST control); with SPIB it was 1.08 fold enrichment (6-mer frequency, TF over GST control); with ELK3 it was 1.14 fold enrichment (6-mer frequency, TF over GST control); with FEV, 1.14 fold enrichment (6-mer frequency, TF over GST control); with ETV5 it was 1.2 fold enrichment (6-mer frequency, TF over GST control); in the assay with HSF1, 1.17 fold enrichment (6-mer frequency, TF over GST control). Further, the binding signal with SPIC is 1.16 fold enrichment (6-mer frequency, TF over GST control); in the assay with ELF4, 1.07 fold enrichment (6-mer frequency, TF over GST control); in the assay with ETV2, 1.09 fold enrichment (6-mer frequency, TF over GST control); with ELF3, 1.17 fold enrichment (6-mer frequency, TF over GST control); with CRX it was 1.12 fold enrichment (6-mer frequency, TF over GST control); with ETV1, 1.18 fold enrichment (6-mer frequency, TF over GST control).
